Measurements as given in ChEMBL document CHEMBL3988442, “University of Dundee, Small-Polar-MMV Screening Library” (2021).
For some assays here: Measured potencies and affinities stand elsewhere.

Assays:
Design in all cases: scale not given: direction of the effect not stated beside the values
[1] = biological target: Protein translocase subunit SecA (Escherichia coli (strain K12)) (UniProt P10408); test: Assay to Identify E. coli SecA ATPase Inhibitors; format: functional; conditions: 30 µM
[2] = biological target: T1, Ubiquitin-activating enzyme e1, putative (Leishmania donovani (strain BPK282A1)) (UniProt E9BSI1); test: Leishmania donovani Ubiquitin Activating Enzyme (LdE1); format: functional; conditions: 30 µM
T1 sequence (whole entry): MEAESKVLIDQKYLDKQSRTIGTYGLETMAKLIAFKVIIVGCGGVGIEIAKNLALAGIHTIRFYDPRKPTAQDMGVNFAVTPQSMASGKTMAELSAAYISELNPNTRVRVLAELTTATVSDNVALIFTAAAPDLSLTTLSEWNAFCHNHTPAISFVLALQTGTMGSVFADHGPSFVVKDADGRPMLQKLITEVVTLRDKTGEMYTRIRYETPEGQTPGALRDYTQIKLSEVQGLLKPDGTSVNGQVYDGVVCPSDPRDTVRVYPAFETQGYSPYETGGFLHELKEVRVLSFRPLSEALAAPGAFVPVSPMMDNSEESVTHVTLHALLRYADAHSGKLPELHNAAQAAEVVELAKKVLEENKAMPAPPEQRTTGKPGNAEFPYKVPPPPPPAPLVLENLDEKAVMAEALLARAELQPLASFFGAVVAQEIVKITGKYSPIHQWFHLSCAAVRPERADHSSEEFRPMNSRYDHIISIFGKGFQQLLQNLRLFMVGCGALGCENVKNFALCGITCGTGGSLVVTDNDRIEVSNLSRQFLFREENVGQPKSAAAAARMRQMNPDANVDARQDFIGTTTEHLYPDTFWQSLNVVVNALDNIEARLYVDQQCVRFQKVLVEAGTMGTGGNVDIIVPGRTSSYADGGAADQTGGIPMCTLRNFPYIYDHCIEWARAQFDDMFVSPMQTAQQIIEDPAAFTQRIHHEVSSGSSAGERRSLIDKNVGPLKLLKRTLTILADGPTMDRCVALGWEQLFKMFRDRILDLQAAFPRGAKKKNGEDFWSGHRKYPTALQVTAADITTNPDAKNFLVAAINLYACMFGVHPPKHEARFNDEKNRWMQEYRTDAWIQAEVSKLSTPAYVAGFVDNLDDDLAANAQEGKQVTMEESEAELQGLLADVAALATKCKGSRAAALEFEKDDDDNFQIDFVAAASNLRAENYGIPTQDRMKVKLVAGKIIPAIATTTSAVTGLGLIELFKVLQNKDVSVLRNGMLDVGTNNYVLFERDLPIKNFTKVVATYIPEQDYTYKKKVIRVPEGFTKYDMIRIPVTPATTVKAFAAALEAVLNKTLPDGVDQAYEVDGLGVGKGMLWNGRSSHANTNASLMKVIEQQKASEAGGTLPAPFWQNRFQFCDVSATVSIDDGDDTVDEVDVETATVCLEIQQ

[3] = biological target: AMP-activated protein kinase, AMPK (Homo sapiens) (UniProt P54646+O43741+P54619+Q9UGJ0+Q9Y478+Q13131+Q9UGI9); test: AMP-dependent Kinase enzyme assay. An in vitro enzyme assay that detects ADP turnover that is directly proportional to AMPK activity. This uses naive AMPK that is activated during the assay with MK-8722; format: functional; conditions: 30 µM
[4] = biological target: Sialic acid-binding Ig-like lectin 9 (Homo sapiens) (UniProt Q9Y336); test: Hs-Siglec9 ALPHAscreen SOP 20170721; conditions: 10 µM
[5] = test system: Trypanosoma cruzi; test: Trypanosoma cruzi phosphomannomutase and mannose-1-phosphate guanylyltransferase assay; format: functional; conditions: 10 µM
[6] = biological target: T2, Arginase-2, mitochondrial (Homo sapiens) (UniProt P78540); test: in vitro enzyme assay to detect the production of urea directly proportional to the activity of Arginase II; format: functional; conditions: 33.3 µM; further: in the data most compounds retested in dose-response had high values
T2 sequence (whole entry): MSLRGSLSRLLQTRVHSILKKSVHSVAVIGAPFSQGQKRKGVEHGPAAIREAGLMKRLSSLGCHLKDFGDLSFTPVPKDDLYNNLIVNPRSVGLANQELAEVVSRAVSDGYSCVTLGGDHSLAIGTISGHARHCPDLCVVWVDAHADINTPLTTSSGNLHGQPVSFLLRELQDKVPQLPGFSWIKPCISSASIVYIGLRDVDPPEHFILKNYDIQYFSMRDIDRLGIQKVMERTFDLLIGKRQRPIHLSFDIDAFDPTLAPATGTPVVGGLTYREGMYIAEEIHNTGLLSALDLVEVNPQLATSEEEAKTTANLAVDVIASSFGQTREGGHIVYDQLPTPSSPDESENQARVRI

[7] = biological target: T3, Proteasome subunit beta (Trypanosoma cruzi) (UniProt O96673); test: Trypanosoma cruzi proteasome chymotrypsin-like activity (TcProtChymo) assay.; further: in the data most compounds retested in dose-response had high values; format: functional; conditions: 9.37 µM
T3 sequence (whole entry): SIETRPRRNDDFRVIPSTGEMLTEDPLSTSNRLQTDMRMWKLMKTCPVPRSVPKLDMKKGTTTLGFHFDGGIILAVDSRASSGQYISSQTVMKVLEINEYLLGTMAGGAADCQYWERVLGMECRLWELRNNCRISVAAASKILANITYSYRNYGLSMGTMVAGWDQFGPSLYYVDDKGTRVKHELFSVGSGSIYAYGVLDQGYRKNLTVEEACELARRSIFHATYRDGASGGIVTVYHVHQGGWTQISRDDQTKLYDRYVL

[8] = species on record: Homo sapiens; test: To identify inhibition of the IFN signalling (Jak-Stat) pathway via expression of an eGFP reporter gene under the control of an IFN-stimulated response element (ISRE) containing MxA promoter.; format: functional; conditions: 30 µM
[9] = biological target: T4, Tyrosyl-tRNA synthetase, putative (Trypanosoma cruzi (strain CL Brener)) (UniProt Q4DSP6); test: Trypanosoma cruzi tyrosyl tRNA synthetase (TcYRS) _High Tyrosine SOP; format: functional; conditions: 30 µM; further: in the data most compounds retested in dose-response had high values
T4 sequence (whole entry): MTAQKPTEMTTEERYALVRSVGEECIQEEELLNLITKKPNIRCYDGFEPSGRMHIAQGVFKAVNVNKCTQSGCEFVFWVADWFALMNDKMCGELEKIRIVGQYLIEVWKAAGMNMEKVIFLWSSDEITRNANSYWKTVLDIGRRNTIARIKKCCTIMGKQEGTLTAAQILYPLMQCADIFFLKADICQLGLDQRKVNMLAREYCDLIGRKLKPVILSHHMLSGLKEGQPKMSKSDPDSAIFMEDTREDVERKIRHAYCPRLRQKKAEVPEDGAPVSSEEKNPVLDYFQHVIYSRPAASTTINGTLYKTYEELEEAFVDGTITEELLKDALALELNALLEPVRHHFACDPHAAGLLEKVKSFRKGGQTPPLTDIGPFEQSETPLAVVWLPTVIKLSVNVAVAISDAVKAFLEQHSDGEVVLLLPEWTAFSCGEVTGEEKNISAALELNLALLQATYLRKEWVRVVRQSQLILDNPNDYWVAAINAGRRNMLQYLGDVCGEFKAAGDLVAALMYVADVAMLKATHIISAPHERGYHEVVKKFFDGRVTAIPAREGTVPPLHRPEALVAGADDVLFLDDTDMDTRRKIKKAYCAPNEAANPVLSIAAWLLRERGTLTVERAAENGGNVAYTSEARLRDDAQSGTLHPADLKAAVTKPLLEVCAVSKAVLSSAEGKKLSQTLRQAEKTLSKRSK

[10] = biological target: T4, Tyrosyl-tRNA synthetase, putative (Trypanosoma cruzi (strain CL Brener)); test: Trypanosoma cruzi tyrosyl tRNA synthetase (TcYRS) SOP; format: functional; conditions: 30 µM
[11] = biological target: Chromo domain-containing protein 1 (Saccharomyces cerevisiae (strain ATCC 204508 / S288c) (Baker's yeast)) (UniProt P32657); test: ScCHD-1 Enzyme Inhibition Assay; format: functional; conditions: 30 µM; further: in the data most compounds retested in dose-response had high values
Sequence of Chromo domain-containing protein 1 (Saccharomyces cerevisiae (strain ATCC 204508 / S288c) (Baker's yeast)) (P32657 whole entry, the tested form may be a part): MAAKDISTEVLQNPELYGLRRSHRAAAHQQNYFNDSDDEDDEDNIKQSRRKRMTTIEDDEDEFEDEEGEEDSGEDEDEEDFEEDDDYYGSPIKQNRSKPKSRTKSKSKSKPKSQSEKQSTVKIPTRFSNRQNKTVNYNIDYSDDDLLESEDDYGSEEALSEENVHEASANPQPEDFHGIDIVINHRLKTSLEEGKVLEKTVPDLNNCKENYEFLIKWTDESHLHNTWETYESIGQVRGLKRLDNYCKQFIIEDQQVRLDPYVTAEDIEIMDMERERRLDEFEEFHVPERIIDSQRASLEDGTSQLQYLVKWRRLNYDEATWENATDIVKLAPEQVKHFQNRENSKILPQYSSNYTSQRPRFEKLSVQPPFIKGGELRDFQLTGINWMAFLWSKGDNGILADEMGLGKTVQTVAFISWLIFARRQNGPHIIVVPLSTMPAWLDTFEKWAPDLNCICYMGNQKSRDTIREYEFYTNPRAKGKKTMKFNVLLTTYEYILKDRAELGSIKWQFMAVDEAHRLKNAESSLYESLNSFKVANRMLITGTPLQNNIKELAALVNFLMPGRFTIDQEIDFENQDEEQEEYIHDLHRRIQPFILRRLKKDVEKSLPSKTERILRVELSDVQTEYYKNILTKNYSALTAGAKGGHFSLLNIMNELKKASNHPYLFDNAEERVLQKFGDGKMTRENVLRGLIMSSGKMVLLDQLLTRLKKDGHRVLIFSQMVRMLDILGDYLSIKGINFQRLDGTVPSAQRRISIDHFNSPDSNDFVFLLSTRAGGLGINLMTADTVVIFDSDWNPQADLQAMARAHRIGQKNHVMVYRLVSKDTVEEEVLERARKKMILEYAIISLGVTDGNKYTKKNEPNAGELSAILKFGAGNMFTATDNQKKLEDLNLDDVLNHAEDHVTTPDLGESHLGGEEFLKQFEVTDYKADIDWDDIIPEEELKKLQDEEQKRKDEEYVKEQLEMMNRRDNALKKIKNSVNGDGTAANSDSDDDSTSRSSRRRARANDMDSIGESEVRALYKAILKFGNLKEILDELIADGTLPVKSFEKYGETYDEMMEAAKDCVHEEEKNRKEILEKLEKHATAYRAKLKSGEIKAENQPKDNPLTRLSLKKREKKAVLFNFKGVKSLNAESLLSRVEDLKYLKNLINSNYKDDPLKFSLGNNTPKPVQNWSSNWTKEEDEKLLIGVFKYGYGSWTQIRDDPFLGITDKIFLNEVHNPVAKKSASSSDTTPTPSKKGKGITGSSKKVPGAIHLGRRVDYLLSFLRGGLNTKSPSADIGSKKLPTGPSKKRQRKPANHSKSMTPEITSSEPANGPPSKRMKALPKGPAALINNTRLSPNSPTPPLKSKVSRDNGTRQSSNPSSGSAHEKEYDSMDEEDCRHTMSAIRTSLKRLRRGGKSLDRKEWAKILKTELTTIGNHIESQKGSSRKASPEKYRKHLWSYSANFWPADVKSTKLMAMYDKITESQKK

Sequence of Sialic acid-binding Ig-like lectin 9 (Homo sapiens) (Q9Y336 whole entry): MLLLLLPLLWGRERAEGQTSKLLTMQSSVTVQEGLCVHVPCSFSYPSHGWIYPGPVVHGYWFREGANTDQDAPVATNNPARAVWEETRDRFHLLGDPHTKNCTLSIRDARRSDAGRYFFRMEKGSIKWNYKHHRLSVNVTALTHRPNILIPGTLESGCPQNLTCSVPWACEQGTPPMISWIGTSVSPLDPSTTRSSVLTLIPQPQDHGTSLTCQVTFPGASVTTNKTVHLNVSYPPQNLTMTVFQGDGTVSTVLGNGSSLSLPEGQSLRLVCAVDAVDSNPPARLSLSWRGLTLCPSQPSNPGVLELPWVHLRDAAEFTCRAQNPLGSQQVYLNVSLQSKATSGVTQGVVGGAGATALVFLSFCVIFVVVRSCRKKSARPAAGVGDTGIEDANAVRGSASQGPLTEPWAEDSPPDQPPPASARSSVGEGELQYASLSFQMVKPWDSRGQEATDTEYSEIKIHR
Sequence of Protein translocase subunit SecA (Escherichia coli (strain K12)) (P10408 whole entry): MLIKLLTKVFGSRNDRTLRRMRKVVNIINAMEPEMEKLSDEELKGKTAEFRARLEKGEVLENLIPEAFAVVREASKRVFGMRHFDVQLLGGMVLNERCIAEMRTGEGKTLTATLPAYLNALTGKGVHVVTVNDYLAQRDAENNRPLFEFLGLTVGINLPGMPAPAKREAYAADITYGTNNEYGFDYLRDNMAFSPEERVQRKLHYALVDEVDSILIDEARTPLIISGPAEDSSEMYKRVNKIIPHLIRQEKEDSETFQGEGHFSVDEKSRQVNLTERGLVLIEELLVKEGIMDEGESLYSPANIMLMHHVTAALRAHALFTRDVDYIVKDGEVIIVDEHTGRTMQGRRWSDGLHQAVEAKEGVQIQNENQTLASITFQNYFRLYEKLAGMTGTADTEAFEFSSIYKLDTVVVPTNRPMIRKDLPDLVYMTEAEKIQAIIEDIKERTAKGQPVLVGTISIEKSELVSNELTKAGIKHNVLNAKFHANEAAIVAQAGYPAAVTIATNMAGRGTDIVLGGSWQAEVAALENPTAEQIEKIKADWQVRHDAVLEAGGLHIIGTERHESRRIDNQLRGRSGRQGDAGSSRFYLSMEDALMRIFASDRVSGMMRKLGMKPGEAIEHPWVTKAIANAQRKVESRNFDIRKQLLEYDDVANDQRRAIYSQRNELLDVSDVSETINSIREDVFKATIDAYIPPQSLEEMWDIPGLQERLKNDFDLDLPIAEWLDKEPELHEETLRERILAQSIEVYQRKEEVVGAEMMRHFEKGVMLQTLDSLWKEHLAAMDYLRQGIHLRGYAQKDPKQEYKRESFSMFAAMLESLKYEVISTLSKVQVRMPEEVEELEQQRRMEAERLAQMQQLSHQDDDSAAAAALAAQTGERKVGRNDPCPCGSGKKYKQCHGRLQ

Row | Compound | Percent Effect [1] [%] | Percent Effect [2] [%] | Percent Effect [3] [%] | Percent Effect [4] [%] | Percent Effect [5] [%] | Percent Effect [6] [%] | Percent Effect [7] [%] | Percent Effect [8] [%] | Percent Effect [9] [%] | Percent Effect [10] [%] | Percent Effect [11] [%]
1 | CCn1cc(Br)c(C(=O)NCc2cnn(C)c2)n1 | -1.67 | 13 | -0.504 | 11.9 | 6.79 | -6.9 | 13 | 1.3 | 8.6 | 21 | 18.8
2 | Cc1ccc2c(n1)N(CCn1cccn1)CCN(C(=O)NC1CC1)C2 | -4.03 | 10.8 | -7.12 | 26.1 | 6.55 | -1.24 | 18.1 | -2.83 | 5.38 | 16.1 | -4.31
3 | Cc1noc2ncc(C(=O)N3CCCC3c3ccncc3)cc12 (configuration not stated) | -7.65 | 20.2 | -6.44 | 0.762 | 10.1 | -3.42 | 17.4 | 21.9 | 5.42 | 24.1 | -9.53
4 | CC(CN1CCC2(CC1)c1nc[nH]c1CCN2S(C)(=O)=O)C(F)(F)F (configuration not stated) | -5.83 | 4.17 | -4.55 | 0.526 | -2.62 | -1.77 | 8.07 | -8.95 | 3.16 | 2.56 | -1.32
5 | c1ccc(Cn2cncn2)c(CNCC2CNc3ccnn3C2)c1 (configuration not stated) | 0.235 | 20.8 | -8.08 | 4.1 | 10.3 | 1.78 | 8.45 | 12.4 | 12.6 | 21.9 | -7.41
6 | Cc1nn(C)cc1CN(C)Cc1cc2c(cc1OC(F)F)OCO2 | -4.54 | 0 | -4.17 | -1.2 | 1.07 | -0.744 | -3.18 | -8.11 | -1.07 | 3.7 | -3.28
7 | CCc1cc(N2CCSCC2)n2nc(C)c(C)c2n1 | -2.37 | 5.33 | 2.1 | 4.26 | -4.97 | 1.04 | 26.7 | 15.8 | -2.73 | 6.17 | -6.13
8 | Cc1cnn(CC2CCCN2C(=O)CCc2c(C)noc2Cl)c1 (configuration not stated) | -2.86 | -2.63 | 5.68 | -4.15 | 7.11 | 4.73 | 13.5 | -23.3 | 5.32 | 5.2 | 1.72
9 | Cc1noc(CN2CCOC(CN(C)C)C2)n1 (configuration not stated) | -2.18 | 24.3 | 0.532 | -4.95 | 5.11 | 2.77 | 11.3 | 22.3 | 5.94 | 18.3 | -7.83
10 | OC1(Cn2ccc3ccncc32)CCN(Cc2ccccn2)CC1 | 0.875 | 6.76 | 1.5 | 0.0823 | -10.7 | 2.55 | 8.42 | 17.6 | -1.07 | 9.09 | -2.25
11 | CC(C)CN1CCCn2nc(CNC(=O)c3cccnc3O)cc2C1 | -5.79 | 21.3 | -6.62 | 22.5 | 6.52 | 5.73 | 13.2 | 13.9 | 6.01 | 18.5 | -7.12
12 | COc1ccc(NC(=O)c2ccc(-n3ncc(C#N)c3N)cc2)cn1 | -3.59 | 10.1 | 0.744 | 15.3 | -3.68 | -4.94 | 0.901 | 8.55 | 4.43 | 8.86 | -4.68
13 | CC(C)(C)NC(=O)C1CSCN1S(=O)(=O)c1ccc(F)cc1 (configuration not stated) | -1.95 | 6.33 | 3.86 | -0.312 | -4 | -4.52 | 15.4 | 21.8 | 7.29 | 20.2 | -14.6
14 | OCCn1cc(CN2CCN(CCOc3ccccc3)CC2)cn1 | -4.31 | 8.11 | -1.96 | 0.413 | -4.36 | 1.29 | 11.3 | 3.13 | 2.97 | 3.66 | -2.48
15 | Cn1ncc2c1NC(=O)CC2c1ccccc1Cl (configuration not stated) | -6.92 | 10.5 | 5.36 | 7.02 | 3.6 | -5.92 | 6.62 | 16.4 | 1.06 | 5.2 | -0.659
16 | O=C(NCc1cn2c(n1)CN(CC1CCOCC1)CC2)C1CCC1 | -8.08 | -2.7 | 4.27 | 1.46 | -2.73 | -1.25 | 12.9 | 5.25 | 2.97 | 1.22 | -0.655
17 | Cc1ccccc1N1CCCN(C(=O)CCCS(N)(=O)=O)CC1 | -0.353 | 8.22 | 25.9 | 2.05 | -8.62 | 2.73 | 23.8 | 28.3 | 3.23 | 2.5 | -13.8
18 | COc1ccc2c(O)c(NC(=O)NCC3CC3)cnc2c1 | 1.05 | 14.9 | 9.57 | -7.59 | -1.38 | -4.87 | 14.7 | 7.86 | 2.15 | 9.09 | -11.6
19 | CN1CCOC(CNCc2coc(-c3cccs3)n2)C1 (configuration not stated) | -2.66 | 22.8 | -18.2 | -13.1 | 5.38 | 3.42 | 8.27 | 12.8 | 8.37 | 21.5 | -14.2
20 | CN(Cc1cc2c(cc1OC(F)F)OCO2)Cc1nccn1C | -4.78 | 2.7 | -4.36 | 4 | 1.27 | -0.744 | 5.58 | 0.0596 | 3.23 | 6.17 | -1.72
21 | OC1CCCN(Cc2c(-c3ccco3)[nH]c3ncccc23)C1 (configuration not stated) | -4.22 | 25.7 | -13.3 | 19 | 2.17 | -1.16 | 11.1 | 20.3 | 6.45 | 19.5 | -18.1
22 | Cc1cc(C2CCCN2CC(=O)N(CCC#N)c2ccccc2F)on1 (configuration not stated) | -2.04 | 10.8 | -3.15 | 8.81 | 4.18 | -4.99 | 19.4 | 8.68 | 3.96 | 23.2 | -6.79
